This is part of a sample that, as a whole, favours compounds with a hit. Of some 83,000 tested, about 20% had one in any assay.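 Values shown are percent growth following 48 h exposure of cells in 96-well plates to a single concentration of compound; below 10 was considered active.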 A number with no mark means an inactive call. Active and inactive are the calls of the source.
Columns and labels:
Experiment in all cases: NCI-60 one-dose screen, 48 h (100 = growth as untreated, 0 = no growth, -100 = all killed)
Details in all cases: 10 µM unless noted
[1] = tested on: SK-MEL-2 melanoma
[2] = tested on: EKVX NSCLC
[3] = tested on: SN12C renal
[4] = tested on: UO-31 renal
[5] = tested on: TK-10 renal
[6] = tested on: ACHN renal
[7] = tested on: CAKI-1 renal
[8] = tested on: A498 renal
[9] = tested on: CCRF-CEM leukemia
[10] = tested on: MOLT-4 leukemia
[11] = tested on: SR leukemia
[12] = tested on: RPMI-8226 leukemia
[13] = tested on: OVCAR-8 ovarian
[14] = tested on: OVCAR-5 ovarian
[15] = tested on: OVCAR-4 ovarian
[16] = tested on: SK-OV-3 ovarian
[17] = tested on: IGROV1 ovarian
[18] = tested on: OVCAR-3 ovarian
[19] = tested on: HS 578T breast
[20] = tested on: NCI/ADR-RES ovarian

Row | SMILES | growth [1] | growth [2] [%] | growth [3] | growth [4] | growth [5] | growth [6] | growth [7] | growth [8] | growth [9] | growth [10] | growth [11] | growth [12] | growth [13] | growth [14] [%] | growth [15] | growth [16] | growth [17] | growth [18] | growth [19] [%] | growth [20]
1 | c1ccc(-c2cn(-c3ccccc3)c(-c3ccccc3)n2)cc1 | 81.7% | 89.1 | 97.7% | 41.4% | 81.8% | 91.1% | 98.4% | 94.5% | -25.8% (active) | -13.3% (active) | -29.7% (active) | -58.9% (active) | 21.1% | 83.4 | 88.7% | 97.1% | 4.72% (active) | 13.4% | 87.1 | 92.4%
2 | O=C(/C=C\c1cccc([N+](=O)[O-])c1)/C=C/c1cccc([N+](=O)[O-])c1 | -38.1% (active) | 107 | 98.1% | 71.1% | 89.9% | 89.6% | 94.2% | 90.4% | 74.4% | 94.3% | 44.2% | -6.63% (active) | 80.7% | 90.1 | 95.5% | 95.5% | 52.2% | 67.5% | 90.6 | 91.7%
3 | O=S(=O)(CC(O)(c1ccccc1)c1ccccc1)CC(O)(c1ccccc1)c1ccccc1 | 109% | 73.8 | 90.1% | 92.9% | 107% | 78.1% | 66.9% | 98.7% | 64.8% | 96.7% | 118% | 94.7% | 75.8% | 94.9 | 80.9% | 77% | 66.5% | 77.1% | 65.3 | 86.1%
4 | COc1ccncc1S(=O)(=O)NC(=O)Nc1ccc(Cl)c(Cl)c1 | 92.9% | 84.7 | 94.5% | 66.7% | 113% | 85.2% | 84.4% | 96.3% | 81.7% | 83.5% | 74.8% | 46.2% | 97.8% | 89.6 | 95.7% | 114% | 82.7% | 90% | 93.9 | 89.8%
5 | O=C(NNC(=S)Nc1ccccc1)c1cc2ccc1CCc1ccc(cc1)CC2 | 74.5% | 76.3 | 58.3% | 82.2% | 99.6% | 61.4% | 63.8% | 61% | 33.8% | 57% | 78.4% | 46.4% | 68.2% | 92.2 | 47.8% | 113% | 64.1% | 55.5% | 97.2 | 67.2%
6 | CC(C)(C)Nc1c(-c2cccs2)nc2ncccn12 | 100% | 104 | 94.9% | 86.9% | 101% | 107% | 89.9% | 80.1% | 89.9% | 86.2% | 92.4% | 94.2% | 104% | 108 | 103% | 99.9% | 102% | 102% | 97.8 | 104%
7 | COc1cc(NC(N)=NCCC(C)(C)Oc2ccc(C(F)(F)F)cc2)ncc1C#N | -38.5% (active) | 27.1 | -90.3% (active) | -23.5% (active) | -74.2% (active) | 2.74% (active) | 51.6% | 42.8% | -13.8% (active) | -20.8% (active) | -54.9% (active) | -49.6% (active) | -76.6% (active) | 28.9 | 12% | 48.8% | -38.9% (active) | -75% (active) | 38.1 | 0.0363% (active)
8 | O=C1c2c(c3c4ccccc4n(CCCCCCBr)c3c3[nH]c4ccccc4c23)C(=O)N1O | -19.4% (active) | 19.8 | 8.36% (active) | 0.628% (active) | 18.1% | 4.33% (active) | -23.7% (active) | -9.63% (active) | 3.53% (active) | 0.344% (active) | 6.48% (active) | 1.01% (active) | 0.342% (active) | 19.8 | 7.84% (active) | 3.04% (active) | -5.71% (active) | 15% | 50.3 | 9.64% (active)
9 | CC(C)CSc1nc(NN)c(C#N)c(-c2ccccc2)n1 | 101% | 91.4 | 104% | 81.7% | 110% | 92.8% | 90.3% | 69.1% | 97.4% | 104% | 109% | 100% | 105% | 104 | 86.9% | 100% | 103% | 91% | 95.7 | 92.3%
10 | CN(C)c1ncnc2c1ccn2C1OC(CO)C(O)C1O (stereo not given) | 54.9% | 60.5 | 17.8% | 24.8% | 40.9% | 32.3% | 34.7% | 68% | 10.7% | 9% (active) | 89.5% | 83.7% | 0.899% (active) | 39.5 | 33.3% | 33.7% | -0.957% (active) | 25.9% | 17.5 | 1.88% (active)
11 | O=[N+]([O-])c1cccc(-c2nc3sccn3c2-c2ccnc(NCCCNS(=O)(=O)c3ccc(Cl)cc3)n2)c1 | 45.3% | 50.9 | 53.8% | 22.2% | 117% | 47.8% | 43.8% | 68% | 16.7% | 13.7% | 60.7% | 16.2% | 20% | 112 | 17.5% | 96.5% | 43.3% | 44.5% | 81.2 | 12.6%
12 | O=c1[nH]c(Nc2ccc(S(=O)(=O)O)cc2)nc2nc(Nc3ccc(NC(=S)Nc4ccccc4)cc3)nc(-c3ccc(O)cc3O)c12 | 101% | 110 | 98.5% | 73.9% | 156% | 100% | 134% | 111% | 94.5% | 91.4% | 61.7% | 82.6% | 55.5% | 116 | 107% | 114% | 61.7% | 119% | 102 | 109%
13 | C=C1C(=O)O[C@H]2[C@H]1CC/C(Cn1cc(CNC(=O)c3cc4ccccc4[nH]3)nn1)=C\CC[C@@]1(C)O[C@@H]21 | 59.6% | 86.9 | 59.2% | 73.4% | 53% | 55.8% | 80.8% | 106% | -18.8% (active) | 4.74% (active) | 4.37% (active) | -11.5% (active) | 44.8% | 110 | 83% | 106% | 71% | 3.43% (active) | 99.9 | 101%
14 | C=C(C)[C@@H]1C[C@H](O)Cc2cc(F)ccc2N1 | 76.8% | 87.3 | 93.8% | 75.5% | 92.3% | 94.4% | 91.4% | 111% | -62.7% (active) | -28.3% (active) | 83.2% | 74.8% | 96.5% | 85.5 | 108% | 102% | 108% | 111% | 96.8 | 93.6%

From PubChem BioAssay (NCI)
